The whole screen tested about 5,500 compounds, of which about 2,000 (36%) were called active. Not shown: some 18% with an inconclusive outcome. No stated cut-off is given here; in the data, active means normalized growth mostly below about 0.91 (no sharp cut-off); inconclusive means no clear call, values can overlap the other calls; inactive means mostly above about 0.92. This is one part of the list.
Experiment: chemical genetic growth profiling, strain panel (AID 1159580);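 further: tested at 20 µM; growth read once vehicle control cultures reached saturation at 30 °C; 1 = growth at the plate median or of vehicle wells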
Details: S. cerevisiae deletion strains, growth OD

Measured: normalized growth

COc1ccc(CN(CCN(C)C)c2ncccn2)cc1
inactive: locus YAL021C, strain ccr4, stronger effect = lower value 1.01 | locus YAL026C, strain drs2, stronger effect = lower value 1.04 | locus YAL030W, strain snc1, stronger effect = lower value 0.997 | locus YBL061C, strain skt5, stronger effect = lower value 1.01 | locus YBR009C, strain hhf1, stronger effect = lower value 1.01 | locus YBR023C, strain chs3, stronger effect = lower value 1.01 | locus YBR171W, strain sec66, stronger effect = lower value 1.01 | locus YBR231C, strain swc5, stronger effect = lower value 1.04 | locus YBR279W, strain paf1, stronger effect = lower value 1.01 | locus YCL011C, strain gbp2, stronger effect = lower value 1.01 | locus YCL016C, strain dcc1, stronger effect = lower value 1.01 | locus YCL061C, strain MRC1, stronger effect = lower value 1.02 | locus YCL069W, strain vba3, stronger effect = lower value 1.01 | locus YCR088W, strain abp1, stronger effect = lower value 1.01 | locus YDL005C, strain med2, stronger effect = lower value 1.01 | locus YDL040C, strain nat1, stronger effect = lower value 1.02 | locus YDR001C, strain nth1, stronger effect = lower value 1.02 | locus YDR069C, strain doa4, stronger effect = lower value 1 | locus YDR137W, strain rgp1, stronger effect = lower value 1.01 | locus YDR159W, strain sac3, stronger effect = lower value 0.992 | locus YDR195W, strain ref2 1 | locus YDR297W, strain sur2, stronger effect = lower value 1.02 | locus YDR334W, strain swr1, stronger effect = lower value 0.998 | locus YDR335W, strain msn5, stronger effect = lower value 1.01 | locus YDR392W, strain spt3, stronger effect = lower value 1.03 | locus YEL003W, strain gim4, stronger effect = lower value 1.01 | locus YEL037C, strain rad23, stronger effect = lower value 1.01 | locus YEL061C, strain CIN8 (second series), stronger effect = lower value 1 | locus YER015W, strain faa2, stronger effect = lower value 1.02 | locus YER016W, strain bim1, stronger effect = lower value 1.02 | locus YER111C, strain swi4, stronger effect = lower value 1.02 | locus YER155C, strain BEM2 (second series), stronger effect = lower value 1.05 | locus YFR010W, strain ubp6, stronger effect = lower value 1.01 | locus YGL167C, strain pmr1, stronger effect = lower value 1.02 | locus YGL173C, strain kem1, stronger effect = lower value 1.03 | locus YGL227W, strain vid30, stronger effect = lower value 1.01 | locus YGL240W, strain doc1, stronger effect = lower value 1.01 | locus YGL253W, strain hxk2, stronger effect = lower value 1.02 | locus YHR013C, strain ard1, stronger effect = lower value 1.01 | locus YHR027C, strain rpn1, stronger effect = lower value 1.01 | locus YHR030C, strain SLT2, stronger effect = lower value 1 | locus YHR079C, strain IRE1, stronger effect = lower value 1 | locus YHR142W, strain chs7, stronger effect = lower value 1.04 | locus YJL092W, strain hpr5, stronger effect = lower value 1.03 | locus YJL095W, strain BCK1 (second series), stronger effect = lower value 1.01 | locus YJL095W, strain BCK1, stronger effect = lower value 1 | locus YJL115W, strain asf1, stronger effect = lower value 1.01 | locus YJL129C, strain trk1, stronger effect = lower value 1.01 | locus YJL154C, strain vps35, stronger effect = lower value 1.01 | locus YJL164C, strain tpk1, stronger effect = lower value 1.02 | locus YJL166W, strain qcr8, stronger effect = lower value 0.995 | locus YJR066W, strain TOR1, stronger effect = lower value 0.954 | locus YKL160W, strain elf1, stronger effect = lower value 1.02 | locus YKR026C, strain gcn3, stronger effect = lower value 1 | locus YKR091W, strain srl3, stronger effect = lower value 1 | locus YLL001W, strain dnm1, stronger effect = lower value 1.01 | locus YLL026W, stronger effect = lower value 1 | locus YLL041C, strain sdh2, stronger effect = lower value 0.995 | locus YLR027C, strain aat2, stronger effect = lower value 1.01 | locus YLR113W, strain HOG1, stronger effect = lower value 1 | locus YLR221C, strain rsa3, stronger effect = lower value 0.998 | locus YLR258W, strain gsy2, stronger effect = lower value 1.03 | locus YLR262C, strain YPT6 (second series), stronger effect = lower value 1.01 | locus YLR320W, strain mms22, stronger effect = lower value 1.01 | locus YLR342W, strain FKS1, stronger effect = lower value 1.02 | locus YLR357W, strain rsc2, stronger effect = lower value 1.01 | locus YLR370C, strain arc18, stronger effect = lower value 1.03 | locus YLR384C, strain iki3, stronger effect = lower value 1.02 | locus YML120C, strain ndi1, stronger effect = lower value 1.01 | locus YMR058W, strain fet3, stronger effect = lower value 1.03 | locus YMR125W, strain sto1, stronger effect = lower value 1.01 | locus YMR129W, stronger effect = lower value 1.02 | locus YMR205C, strain PFK2, stronger effect = lower value 1.02 | locus YMR231W, strain pep5, stronger effect = lower value 1.02 | locus YNL071W, strain lat1, stronger effect = lower value 1.02 | locus YNL183C, strain NPR1, stronger effect = lower value 0.943 | locus YNL209W, strain ssb2, stronger effect = lower value 1.03 | locus YNL248C, strain rpa49, stronger effect = lower value 1.03 | locus YNL322C, strain KRE1 (second series), stronger effect = lower value 1.02 | locus YNR049C, strain mso1, stronger effect = lower value 1.01 | locus YOR001W, strain rrp6, stronger effect = lower value 1.01 | locus YOR070C, strain gyp1, stronger effect = lower value 1.02 | locus YOR080W, strain dia2, stronger effect = lower value 1.01 | locus YOR083W, strain WHI5, stronger effect = lower value 0.981 | locus YOR106W, strain vam3, stronger effect = lower value 1.02 | locus YOR231W, strain MKK1, stronger effect = lower value 0.99 | locus YOR265W, strain rbl2, stronger effect = lower value 1.02 | locus YOR270C, strain vph1, stronger effect = lower value 1.03 | locus YOR290C, strain snf2, stronger effect = lower value 1.02 | locus YPL051W, strain arl3, stronger effect = lower value 1.02 | locus YPL078C, strain atp4, stronger effect = lower value 1.02 | locus YPL106C, strain sse1, stronger effect = lower value 0.994 | locus YPL240C, strain hsp82, stronger effect = lower value 0.999 | locus YPL256C, strain CLN2, stronger effect = lower value 0.991

Reference: PubChem BioAssay AID1159580 (chemical genetic matrix, 2015)
